This is one part of a sample in which hits are shown more often than they occur.
Cycloheximide cs: counter-screen for Shiga toxin inhibitors: cycloheximide protein synthesis inhibition; cell reporter, cycloheximide protein synthesis inhibition counterscreen; max response, %; 300,000 tested, 12% active; AID 2314; in the data active = max response mostly above about 13%, no sharp cut-off; inactive = mostly below about 14%; also: read at 38.3 µM for the half of the compounds with a filed dose; 0% is about no effect
NS1 function inh: inhibitors of influenza NS1 protein function; Potency, µM (top dose mostly 46.1 µM), inactives show top-dose activity, positive = more growth; 270,000 tested, 0.4% active; AID 2326; calls by dose curve; also: potency is read from the fitted curve at half-maximal effect; actives are rising curves; nearly all actives have a fitted effect of over 50% in size
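In this qHTS, NS1 from influenza A is expressed in budding yeast, where it slows growth. Cells are switched from glucose to 2% galactose medium (pH 6.0, -URA), treated with compound, and growth recovery is read at OD600.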
AmpC inh detg: blocks E. coli AmpC beta-lactamase in detergent assay. P00811. AmpC hydrolysis of nitrocefin, absorbance 480 nm, 0.01% Triton. Potency, µM (doses to about 114 µM), without a hit: top-dose activity change, negative = inhibition, hits mostly inhibitors. 370,000 tested, 0.041% active;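 also: potency is read from the fitted curve at half-maximal effect; 0% = no-compound wells and -100% = no-enzyme wells; nearly all actives have a fitted effect of over 25% in size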
Target sequence (P00811 whole entry, looked up): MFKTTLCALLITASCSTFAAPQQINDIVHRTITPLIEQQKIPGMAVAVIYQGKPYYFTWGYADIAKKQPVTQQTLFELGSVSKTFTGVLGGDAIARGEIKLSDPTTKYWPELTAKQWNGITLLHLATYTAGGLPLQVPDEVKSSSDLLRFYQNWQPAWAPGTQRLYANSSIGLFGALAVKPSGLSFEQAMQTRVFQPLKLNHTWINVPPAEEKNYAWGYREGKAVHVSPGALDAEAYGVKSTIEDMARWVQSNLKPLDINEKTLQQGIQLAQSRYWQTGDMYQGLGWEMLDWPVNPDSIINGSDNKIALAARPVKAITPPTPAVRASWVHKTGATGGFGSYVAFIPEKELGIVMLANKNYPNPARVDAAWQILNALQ
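AmpC (5.3 nM in the dispensed reagent) in 20 mM phosphate pH 7.0 with 0.01% (detergent screen) or 0.0001% Triton X-100 was preincubated with compounds for 15 min at room temperature. Nitrocefin was then added from an 800 uM solution, and hydrolysis was followed at 480 nm.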
AmpC inh no detg: blocks E. coli AmpC beta-lactamase in detergent-free assay; P00811; AmpC nitrocefin hydrolysis, absorbance 480 nm, 0.0001% Triton; Potency, µM (titrated, usually from 57.1 µM), inactives show at the highest dose activity change, negative = inhibition, most hits filed as inhibitors; 330,000 tested, 0.52% active; AID 485341;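 also: potency is read from the fitted curve at half-maximal effect; plate controls were no compound for no effect and no enzyme for full effect; nearly all actives have a fitted effect of over 20% in size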
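AmpC (5.3 nM in the dispensed reagent) in 20 mM phosphate pH 7.0 with 0.01% (detergent screen) or 0.0001% Triton X-100 was preincubated with compounds for 15 min at room temperature. Nitrocefin was then added from an 800 uM solution, and hydrolysis was followed at 480 nm.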
Shiga inhibitor: inhibitors of Shiga toxin in Vero cells; Vero cells, Shiga toxin protein synthesis inhibition reporter; inhibition, % at 38.7 µM; 290,000 tested, 9.2% active; in the data active = inhibition mostly above about 28%, no sharp cut-off; inactive = mostly below about 43%; also: 0% is about no effect
* hit, by the source's call; ? = inconclusive; · = no result given; + = active, no number; [ ] = another dose, or the depositor's remark. Unless noted, calls follow the shape of the dose curve; as a rule, active = well fitted curve in the direction sought with a large enough effect; inconclusive = small, poorly fitted or top-dose-only effect, or another doubt; inactive = no such curve, though single readings can be large; an effect the other way counts as inactive or inconclusive.

SMILES	Cycloheximide cs	NS1 function inh	AmpC inh detg	AmpC inh no detg	Shiga inhibitor
CCCn1c(=O)c2sccc2n2c(CCCC(=O)Nc3ccccc3OCC)nnc12	·	·	7%	·	·
CC(=O)NC(CC(C)C)C(=O)NC(Cc1ccccc1)C(N)=O (stereo unspecified)	8.8*	-1%	-5%	-10%	9
O=C(Nc1nc2ccccc2s1)c1c(F)cccc1Cl	38*	-1%	2%	-27%	91*
O=c1c2ccccc2nnn1CSc1ccccc1	45*	-2%	-12%	-25%	92*
CC(C)c1ccc(NC(=O)NN2CCOCC2)cc1	43*	·	3%	-15%	138*
Cc1cccc(Oc2ccccc2NC(=O)C2=COCCO2)c1	·	·	-2%	-22%	·
CCc1ccc(OCc2ccc(C(=O)O)o2)cc1	64*	-2%	1%	-18%	101*
Cc1cccc(NC(=O)CCc2nnc3ccc(NCc4ccco4)nn23)n1	-4	-2%	-1%	1%	-5
OC(CNCc1cccs1)c1ccccc1 (stereo unspecified)	1	5%	3%	-3%	-4
Cn1ncc(Cl)c1C(=O)NC(=S)Nc1sc2c(c1C#N)CCCCC2	7	?	-1%	-32%	19
CCOc1cccc(C(=O)Nc2ccc3c(c2)OCCO3)c1	36*	-17%	-10%	9%	37
C/C(=N/Nc1nc(-c2ccccc2)cc(-c2ccccc2)n1)c1ccc(N)cc1	12	7.9µM*	5%	-22%	11
CC(=O)n1nc(-c2ccccc2)nc1NCc1ccc(N(C)C)cc1	45*	-9%	2%	21%	68*
Cc1cc2cc(CCNS(=O)(=O)c3ccc(Br)cc3)c(=O)[nH]c2cc1C	·	·	1%	·	·
O=C(CCc1ccccc1)N/N=C\c1cc2c(cc1Br)OCO2	-2	-9%	?	-50%	-10
CN(C)CCNC(=O)CN1C(=O)COc2ccc(S(=O)(=O)N3CCCC3)cc21	·	·	14%	·	·
Cc1cc(C)c2c(SCc3ccc(Cl)cc3Cl)nc(N)nc2n1	·	-3%	·	·	·
CNCCc1ccccc1	-7	8%	-6%	-3%	-7
Cc1ccc(S(=O)(=O)Nc2nc3ccccc3nc2NCc2ccco2)cc1	59*	-41%	-10%	-36%	74*
O=C(/C=C/c1ccc(Cl)cc1Cl)NCCSCc1ccccc1	8	-26%	-3%	-34%	12
Cc1oc2ccc(O)c(CN(C)Cc3ccccc3)c2c1C(=O)Nc1cccc(Cl)c1C	·	·	-2%	·	·
Cc1nc(SCc2ccc(Cl)cc2)ncc1C(=O)O	14	·	-6%	-18%	60*
Cc1c(C#N)c(O)[nH]c(=O)c1N=Nc1ccc(Br)cc1C(=O)O	-1	5%	1%	-21%	-5
C/C(=N\NC(=O)c1nn(C)c(C)c1Br)c1ccc(NC(=O)c2ccoc2C)cc1	91*	3%	-9%	-3%	93*
O=C(COc1ccc(F)cc1)Nc1ccccc1N1CCOCC1	·	·	-15%	-21%	·
SMILES	Cycloheximide cs	NS1 function inh	AmpC inh detg	AmpC inh no detg	Shiga inhibitor
O=C(Nc1cc2c(cc1Br)OCCO2)c1ccco1	40*	-11%	-2%	-21%	+
Cc1nc(NC(=O)c2c(-c3ccccc3Cl)noc2C)sc1C	15	17%	1%	7%	21
COc1cccc(C2C(C(=O)c3cc4cccc(OC)c4o3)=C(O)C(=O)N2c2cc(C)on2)c1OC (stereo unspecified)	-3	14%	?	20µM*	12
O=C(CSc1nc2ccccc2s1)Nc1ccc2c(c1)oc1ccccc12	7	18%	-15%	-50%	-16
Cc1cc2c(s1)c1cnn(Cc3cccc(Cn4ncc5c6sc(C)cc6n(C)c5c4=O)c3F)c(=O)c1n2C	-4	·	·	·	-1
Cc1sc2nc(-c3ccccn3)[nH]c(=O)c2c1-c1ccccc1	71*	·	6%	46%	114*
O=C(Nc1nc(-c2cc(Cl)sc2Cl)cs1)c1ccccc1	49*	-4%	-1%	-41%	167*
CC(C)C(=O)Nc1ncc2c(n1)CC(c1cccs1)CC2=O (stereo unspecified)	-6	5%	-13%	-19%	-2
CCCCN1C(=O)/C(=C2\SC(N3CCCCC3)=NC2=O)c2ccccc21	26*	-74%	?	100%	57*
Cc1ccn2cc(-c3cnoc3C)nc2c1	18	-16%	2%	-12%	82
CCC(C)NC(=O)c1ccc(NC(=O)CC2SC(N3CCCC3)=NC2=O)cc1 (stereo unspecified)	·	·	1%	-15%	·
CN(C)S(=O)(=O)c1ccc(C(=O)NCCSc2ccc(Br)cc2)cc1	-5	9%	1%	-37%	16
COc1cccc(/C=N/NC(=O)c2ccccc2)c1OS(=O)(=O)c1ccccc1	-2	7%	-7%	32µM*	0
Cc1[nH]n(-c2ccc(F)cc2)c(=O)c1/C=N/c1sc2c(c1C#N)CCCC2	-2	1%	1%	-20%	0
COc1ccc(-c2nc(C#N)c(N3CCCCCC3)o2)cc1	17	-59%	9%	7.1µM*	31
COc1ccc(OC)c(NC(=O)CN2C(=O)C(C)N(c3ccc(C)cc3)C2=O)c1 (stereo unspecified)	·	·	3%	15%	·
Nc1nc2ccc(NC(=O)c3ccco3)cc2s1	51*	12%	7%	-10%	107*
CCN(Cc1cccc(F)c1)C(=O)c1ccc2ccccc2n1	40*	-10%	-4%	1%	62
Cc1nc(CC(=O)c2ccc(O)c(C)c2O)cs1	9.7*	-6%	6%	-17%	47*
O=C(N/N=C/C(Br)=C/c1ccccc1)c1cccs1	63*	-45%	-4%	-41%	123*
N/C(=N\OC(=O)CCC1CCCCC1)c1cccc([N+](=O)[O-])c1	3	-32%	4%	-25%	4
O=C(NCC(c1cccs1)S(=O)(=O)c1cccs1)c1ccc(F)c(F)c1 (stereo unspecified)	·	·	2%	·	·
O=C(NC1CCSc2ccccc21)c1ccccc1Cl (stereo unspecified)	39*	-9%	-12%	-25%	37*
N#CCCN/N=C(/Cc1nc2ccccc2[nH]1)c1ccc(Cl)cc1	30*	17%	-15%	-22%	67*
COc1ccc(-[n+]2c(C)cc(/C=C3\Sc4ccccc4N3C)cc2C)cc1	33	·	-3%	38%	62*
CC(Cl)C(=O)c1c[nH]c2ccccc12 (stereo unspecified)	-2	·	-7%	-20%	-5
Cc1cc(C)c2c(CC(=O)Nc3ccc(S(=O)(=O)N4CCCCC4)cc3)coc2c1	·	·	15%	·	·
O=C(O)Cc1csc(NC(=O)c2ccco2)n1	7	7%	-10%	-11%	-2
Cc1ccc(NC(=O)c2ccc(C)c(S(=O)(=O)N3CCOCC3)c2)nc1	·	·	0%	-11%	·
